In PubChem BioAssay:

Target: PEG-3 (UniProt Q6IN02)
Test: Peg3 promoter luciferase inhibitors, potency, dose response, cell-based, HeLa, CREF/GAPDH counter-screen panel (AID 624167)
Details: CREF/GAPDH counter-screens; HeLa PEG-Prom luciferase reporter, overnight, run 2, dose range 1, at 100 µM (top of the series) unless noted

Sequence of PEG-3 (Q6IN02 whole entry, looked up): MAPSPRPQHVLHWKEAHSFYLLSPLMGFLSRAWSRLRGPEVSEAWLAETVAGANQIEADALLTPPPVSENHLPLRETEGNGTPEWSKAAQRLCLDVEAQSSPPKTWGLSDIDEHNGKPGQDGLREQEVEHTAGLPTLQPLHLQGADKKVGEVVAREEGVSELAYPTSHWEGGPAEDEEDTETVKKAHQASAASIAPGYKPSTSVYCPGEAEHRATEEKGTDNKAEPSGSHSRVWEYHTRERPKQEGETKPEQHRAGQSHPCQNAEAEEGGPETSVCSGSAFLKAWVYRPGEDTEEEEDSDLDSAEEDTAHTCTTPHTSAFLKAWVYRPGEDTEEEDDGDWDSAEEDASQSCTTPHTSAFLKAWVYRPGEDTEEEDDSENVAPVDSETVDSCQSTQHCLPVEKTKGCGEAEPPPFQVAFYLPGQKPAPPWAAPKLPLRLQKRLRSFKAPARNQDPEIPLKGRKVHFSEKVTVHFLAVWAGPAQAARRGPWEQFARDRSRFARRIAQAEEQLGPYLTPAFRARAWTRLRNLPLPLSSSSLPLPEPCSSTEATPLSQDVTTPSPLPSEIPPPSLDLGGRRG

Row | SMILES | inhibition [%]
1 | O=C(Nc1ccc(-c2nc3ccccc3o2)cc1)c1ccc(N2CCOCC2)c([N+](=O)[O-])c1 | 37.6
2 | Cc1cc(Br)ccc1NC(=O)CN1C(=O)C2C3CC(c4ccccc4)C(C3)C2C1=O (stereo not given) | 92.1
3 | O=C(NC(c1ccc(F)cc1)c1ccc2ccccc2n1)C1CCN(Cc2cccc(C(F)(F)F)c2)CC1 (stereo not given) | 94.1
4 | O=C(CCCN1C(=O)/C(=C/c2ccccc2Cl)SC1=S)NNC(=O)c1ccccc1Cl | 101
5 | NC(c1csc(Nc2nccc(C(F)(F)F)n2)n1)C1CCCCC1 (stereo not given) | 99.1
6 | COc1ccc(S(=O)(=O)N2c3ccccc3OCC2c2ccccc2)cc1 (stereo not given) | -3.52
7 | COc1ccc(CC(N)c2csc(NC(=O)Nc3ccccc3C(C)(C)C)n2)cc1 (stereo not given) | 98.5
8 | O=S(=O)(NC1CC(NS(=O)(=O)OCC(Cl)(Cl)Cl)C2CCCCC12)OCC(Cl)(Cl)Cl (stereo not given) | 99.2
9 | CCCN(CCC)CCCNC(=S)Nc1ccc2nc(N3CCCC3)cc(C)c2c1 | 98.1
10 | COc1cc(C=NO)nc(-c2ccccn2)c1 | 73.1
11 | CC(C)NC(=O)NC(=O)COC(=O)c1c2c(nc3ccccc13)CCC2 | 93.6
12 | CC(=O)NC(c1ccc(C)cc1)c1cc(Cl)c2cccnc2c1O (stereo not given) | 89.7
13 | COCCn1c(C)cc(C(=O)CSc2nnc3ccccn23)c1C | 94.2
14 | O=C(O)c1ccc(N/N=C/c2ccc(OC(=O)c3ccccc3Cl)cc2)cc1 | 71.9
15 | CC(=O)c1ccc(Nc2nc(C(N)Cc3ccc(Cl)cc3)cs2)cc1 (stereo not given) | 98.2
16 | O=C(Cc1csc(Nc2nc(=S)[nH]c3ccccc23)n1)NCc1ccccc1Cl | -45.6
17 | COC(=O)c1cn(NC(=O)c2cc([N+](=O)[O-])ccc2F)c(=O)c2ccccc12 | 94
18 | COc1ccc2sc3cccc(NCCN(C)C)c3c(=O)c2c1 | 99.2
19 | O=C(Nc1ccccc1N1CCOCC1)c1cc(-c2ccncc2)nc2ccccc12 | 88
20 | CC(=O)c1cccc(-c2csc3ncnc(Sc4nnnn4C)c23)c1 | 100

Row | SMILES | inhibition [%]
21 | Cc1cc(C)c2nc(N(CCCN(C)C)C(=O)c3ccc(S(=O)(=O)N4CCCCCC4)cc3)sc2c1 | 100
22 | CN[C@H]1C[C@H]2c3[nH]c4ccc(-c5cccc(C)c5)cc4c3CCN2C[C@H]1[C@H](C)O | 100
23 | Cc1ccc(CC2(OCCN(C)C)CCC(C(C)(C)C)CC2)cc1 (stereo not given) | 97.3
24 | Cc1nc(-c2ccc(F)cc2)c(CC(=O)N(C)CC(=O)Nc2ccc(Cl)c(C(F)(F)F)c2)s1 | 102
25 | COc1cccc(/C=N/NC(=O)c2c(-c3ccccc3)noc2C)c1O | 54.6
26 | CC1(C)CC(NC(=O)c2sc3cc(Cl)ccc3c2Cl)CC(C)(C)N1 | 101
27 | CC1(C)CC(NC(=O)c2cccc(S(=O)(=O)N(Cc3ccccc3)c3ccccc3)c2)CC(C)(C)N1 | 102
28 | CCCCCCCCCC[N+](C)(C)CC/C=C1/c2ccccc2Sc2ccc(Cl)cc21 | 101
29 | NC1=NC[C@H](Cc2ccccc2)N1CCc1cc(C(F)(F)F)cc(C(F)(F)F)c1 | 101
30 | COc1cccc(NC(=O)Nc2cccc(C(=O)O)c2)c1 | 81.3
31 | O=S(=O)(Nc1cccc2ncccc12)c1cccs1 | 96.5
32 | COc1ccc(-c2oc3ccc(-c4cc(OC)c(OC)c(OC)c4)cc3c2C#Cc2ccccn2)cc1 | 53.3
33 | COc1ccc(-c2cc(C(=O)Nc3ccccc3N3CCOCC3)c3ccccc3n2)cc1OC | 15
34 | COc1ccc(CN(C)C(=O)C(Cc2ccccc2)NC(=O)c2ccccc2)cc1F (stereo not given) | 98.2
35 | CC(C)n1nc(C(=O)Oc2cc(Cl)ccc2Cl)c2ccccc2c1=O | 97.5
36 | CN(C)S(=O)(=O)c1cccc(NC(=O)CSc2cccc3cccnc23)c1 | 101
37 | CC(=O)Nc1ccc(S(=O)(=O)N(Cc2cccnc2)Cc2cc3ccccc3[nH]c2=O)cc1 | -18.5
38 | Cc1cccc(CN2C(=O)/C(=C\c3ccc(C(=O)NCCN4CCOCC4)cc3)Sc3ccccc32)c1 | 99.5
39 | COc1cccc(-c2sc3ccc(OC)cc3c2-c2ccc(OCCN(C)C)cc2)c1 | 98.3
40 | CN(C)CCCN(C(=O)c1ccc(S(=O)(=O)N(C)Cc2ccccc2)cc1)c1nc2cc3c(cc2s1)OCO3 | 99.3
